This is an account of results in PubChem BioAssay (NCI).

The panel holds about 83,000 compounds, 20% with a hit somewhere; the sample as a whole holds those more often.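 Cell lines were cultured in 96-well plates, exposed to a single compound concentration, and assessed for percent growth 48 hours later.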 A number with no mark means an inactive call. Calls of active or inactive are those of the source. The calls were made as follows: active = growth percent below 10; inactive = the rest.

Test systems include NCI-H23 lung; NCI-H226 lung; NCI-H322M lung; HOP-62 NSCLC; NCI-H460 lung; HOP-92 NSCLC; NCI-H522 lung; A549/ATCC NSCLC; 786-0 renal; COLO 205 colon.
Holding throughout (assay): NCI-60 one-dose screen, 48 h (100 = growth as untreated, 0 = no growth, -100 = all killed)
Common to all, as to settings: 10 µM unless noted

`CSc1nc2ccccc2cc1/C=C1/C=C(c2ccccc2)NC1=O`: the growth with NCI-H23 lung is 87.4%; in the assay on NCI-H226 lung, 92.9%; in the assay with NCI-H322M lung, 93%; with HOP-62 NSCLC, 79.1%; in the assay with NCI-H460 lung, 84.7%; in the assay on HOP-92 NSCLC, 70.2%. The growth with NCI-H522 lung is 74.6%; in the assay on A549/ATCC NSCLC, 81.9%; in the assay on 786-0 renal, 93.2%; with COLO 205 colon it was 93.8%.
Consider `O=C(Nc1cccc(-c2ccc(Cl)c(C(F)(F)F)c2)c1)C1CCN(Cc2cccc3cccnc23)CC1`, for which the growth is 48.2% with NCI-H23 lung; 45.9% in the assay with NCI-H226 lung; 35.5% in the assay on NCI-H322M lung; 62.3% in the assay on HOP-62 NSCLC; -87.2% (active) in the assay with NCI-H460 lung; 30.2% with HOP-92 NSCLC. Moreover, the growth in the assay on NCI-H522 lung was -53% (active); in the assay with A549/ATCC NSCLC, -30.8% (active); in the assay with 786-0 renal, 31.9%; in the assay on COLO 205 colon it was -72.2% (active).
Take `COc1ccc(/C=N\Nc2nc(SCCC(C)C)nc(-c3ccc(OC)cc3)c2C#N)cc1`: the growth in the assay on NCI-H23 lung was 72.1%; in the assay on NCI-H226 lung, 88.9%; in the assay on NCI-H322M lung, 80.8%; in the assay with HOP-62 NSCLC, 18.4%; in the assay with NCI-H460 lung, 13.9%; in the assay on HOP-92 NSCLC, 63.2%. Also, the growth in the assay with NCI-H522 lung was 60.5%; in the assay on A549/ATCC NSCLC it was 70.9%; in the assay on 786-0 renal it was -2.8% (active); in the assay on COLO 205 colon it was 68%.
`CCN1C(=S)N(c2ccccc2)C2NC(=S)N(/N=C/C=C/c3ccccc3OC)C21` (stereo not given): the growth with NCI-H23 lung is 32.7%; in the assay on NCI-H226 lung it was 58%; in the assay on NCI-H322M lung, 45.6%; in the assay with HOP-62 NSCLC, 36.9%; in the assay on NCI-H460 lung it was 3.12% (active); with HOP-92 NSCLC it was 53.5%. Further, the growth was -15.5% (active) in the assay on NCI-H522 lung, 11.4% with A549/ATCC NSCLC, 29.4% with 786-0 renal and -2.82% (active) with COLO 205 colon.
`COc1ccc(-c2nc3c(ncc4ccc(=O)[nH]c43)s2)cc1`: the growth with NCI-H23 lung is 78.8%; in the assay with NCI-H226 lung, 76.1%; in the assay with NCI-H322M lung, 77.7%; in the assay with HOP-62 NSCLC it was 90.2%; in the assay on NCI-H460 lung it was 40.8%; with HOP-92 NSCLC, 87.7%. Moreover, the growth in the assay with NCI-H522 lung was 85.3%; in the assay on A549/ATCC NSCLC it was 56.1%; in the assay with 786-0 renal it was 88.3%; with COLO 205 colon, 83.6%.
As to `O=S(=O)(Nc1ccc(Cl)c(C(F)(F)F)c1)c1ccc(-c2cnc(C3CC3)o2)cc1`, the growth was 20.4% in the assay on NCI-H23 lung; 46.7% in the assay with NCI-H226 lung; 44.4% in the assay on NCI-H322M lung; 12.2% in the assay on HOP-62 NSCLC; 7.09% (active) in the assay on NCI-H460 lung; -18.5% (active) with HOP-92 NSCLC. Also, the growth is -1.8% (active) in the assay with NCI-H522 lung, 8.92% (active) in the assay on A549/ATCC NSCLC, 25.9% in the assay with 786-0 renal and 2.71% (active) in the assay with COLO 205 colon.
As for `COC(=O)c1c(C)c2n(c1C)C(=O)C(c1ccccc1)=C2`, the growth in the assay with NCI-H23 lung was 68.9%; in the assay with NCI-H226 lung, 61.8%; in the assay with NCI-H322M lung, 94.5%; in the assay with HOP-62 NSCLC, 72.7%; in the assay with NCI-H460 lung it was 89.5%; in the assay with HOP-92 NSCLC it was 65.8%. In addition, the growth in the assay on NCI-H522 lung is 61.9%; in the assay on A549/ATCC NSCLC it was 39.6%; in the assay with 786-0 renal it was 94.3%; in the assay on COLO 205 colon, 79.3%.
As to `N#Cc1ccc2c(c1)C(=O)c1c-2n(CCCN)c(=O)c2cc([N+](=O)[O-])ccc12`, the growth in the assay with NCI-H23 lung is -57.6% (active); in the assay on NCI-H226 lung, -71.6% (active); in the assay on NCI-H322M lung it was -81.5% (active); in the assay on HOP-62 NSCLC, -89.5% (active); in the assay with NCI-H460 lung, -100% (active); in the assay with HOP-92 NSCLC, -2.3% (active). In addition, the growth with NCI-H522 lung is -72.2% (active); with A549/ATCC NSCLC, -100% (active); with 786-0 renal, -90% (active); in the assay with COLO 205 colon, -100% (active).
Regarding `Cc1ccc(C2=Nc3c(N)ncnc3NC(c3cccc(Nc4ccnc5cc(C(F)(F)F)ccc45)c3)C2)cc1` (stereo not given), the growth in the assay with NCI-H23 lung was 44.3%; in the assay with NCI-H226 lung it was 59.8%; with NCI-H322M lung it was 67.2%; with HOP-62 NSCLC, 41.1%; with NCI-H460 lung, 21.2%; in the assay on HOP-92 NSCLC, 2.86% (active). Further, the growth in the assay with NCI-H522 lung is 30.6%; in the assay with A549/ATCC NSCLC it was 24.6%; in the assay on 786-0 renal it was 42.6%; in the assay with COLO 205 colon, 9.89% (active).
For `Nc1nc2ccccc2c2c(=O)c3cccc(Cl)c3sc12`, the growth was 80.3% with NCI-H23 lung; 94.4% in the assay on NCI-H226 lung; 89.1% in the assay on NCI-H322M lung; 81.8% with HOP-62 NSCLC; 61.5% with NCI-H460 lung; 101% in the assay on HOP-92 NSCLC. Further, the growth is 93.3% with NCI-H522 lung, 76.8% in the assay with A549/ATCC NSCLC, 96.2% in the assay with 786-0 renal and 57.2% in the assay with COLO 205 colon.
On to `COc1cc(OCc2cccc(Br)c2C)cc(OC)c1C=O`, for which the growth in the assay with NCI-H23 lung is 75.7%; in the assay with NCI-H226 lung it was 29.3%; with NCI-H322M lung, 92.6%; in the assay on HOP-62 NSCLC, 93.5%; with NCI-H460 lung, 75.8%; with HOP-92 NSCLC, 90.6%. Further, the growth was 62% with NCI-H522 lung, 76.5% in the assay on A549/ATCC NSCLC, 79.4% in the assay with 786-0 renal and 93.4% in the assay on COLO 205 colon.
For `CCCNc1nc2ccccc2c2c1S(=O)(=O)c1ccc(Cl)cc1C2=O`, the growth with NCI-H23 lung is 24.7%; in the assay with NCI-H226 lung, 34.7%; in the assay on NCI-H322M lung it was 32.7%; in the assay on HOP-62 NSCLC, 9.66% (active); in the assay on NCI-H460 lung, 5.29% (active); in the assay on HOP-92 NSCLC, -27.2% (active). Further, the growth with NCI-H522 lung is -81.3% (active); in the assay with A549/ATCC NSCLC, 19.6%; in the assay on 786-0 renal, 13.9%; in the assay with COLO 205 colon, -9.19% (active).
On to `CC(=O)c1c(C)nc(SCC(=O)Nc2cccc(O)c2)n1-c1ccc(Cl)cc1`, for which the growth in the assay with NCI-H23 lung is 94.3%; with NCI-H226 lung it was 107%; in the assay on NCI-H322M lung it was 91.2%; in the assay on HOP-62 NSCLC, 105%; in the assay on NCI-H460 lung, 94.5%; in the assay with HOP-92 NSCLC, 100%. Also, the growth was 83.9% in the assay with NCI-H522 lung, 96.2% with A549/ATCC NSCLC, 102% with 786-0 renal and 118% in the assay with COLO 205 colon.
